Our source for the z-score values is PubChem BioAssay.

The structures appear in SMILES notation.

The nature of the test: A549 cell viability effects, profiling panel, calcein-AM fluorescence, 48 h, basal (AID 1162). Note: test concentration not given here. The conditions noted are these: higher = more signal.
`COc1ccc([Si](C)(C)[C@@H]2[C@@H](CCn3cc([C@H](O)c4ccccc4)nn3)O[C@]3(C(=O)N(c4ccccc4)c4ccccc43)[C@H]2C)cc1`: the z-score was -0.985.

Regarding `CCN(CC)c1ccc(N2CC=CC34O[C@@H]5C=CCCOC(=O)C5[C@H]3C(=O)N(CCO)[C@@H]4C2=O)cc1` (some centres not stated), the z-score was -0.126.

In the case of `COc1ccc([Si](C)(C)[C@H]2[C@H](CCO)O[C@@]3(C(=O)N(Cc4ccc(N5C(=O)c6ccccc6Oc6ccccc65)cc4)c4ccccc43)[C@@H]2C)cc1`, the z-score was -0.573.

In the case of `CC(C)CNC(=O)[C@@]1(C)c2ccccc2C(=O)N(Cc2cc(C(F)(F)F)cc(C(F)(F)F)c2)[C@H]1c1ccc(CO)cc1`, the z-score was 0.18.

With `[N-]=[N+]=NC[C@H](Cc1ccccc1)NC(=O)c1ccccc1`, the z-score is 0.431.

Take `CN(C)C(=O)[C@]1(CCS(=O)(=O)c2ccccc2)N=C(c2ccc(OCCCO)cc2)O[C@@H]1c1ccccc1`: the z-score was -1.05.

As for `O=C(CS)NCCCCCNC(=O)[C@@H]1C[C@@H]2C(=O)N[C@@H](Cc3ccccc3)C(=O)N2[C@@H]1c1cccc(OCCO)c1`, the z-score is 0.688.

For `CN1C(=O)C2C=CC(C(O)c3ccc(F)cc3)N(NC(=O)OC(C)(C)C)C2C1=O` (configuration not stated), the z-score is -0.834.

On to `[N-]=[N+]=NCc1ccccc1[C@@H]1OC(c2ccc(OCCCO)cc2)=N[C@]1(Cc1ccccc1)C(=O)NCCN1CCOCC1`, for which the z-score was 0.239.

In the case of `[N-]=[N+]=Nc1ccccc1[C@@H]1OC(c2ccc(OCCCO)cc2)=N[C@]1(Cc1ccccc1)C(=O)NCc1ccccc1`, the z-score was -1.17.

On to `CO[C@H]1O[C@H](CO)[C@@H](OC(=O)Nc2ccc(C#N)cc2)[C@@H]2OC(=O)[C@H](Cc3cccc(Br)c3)C/C=C/C[C@@H](Cc3cccc(Br)c3)C(=O)O[C@@H]12`, for which the z-score is 1.31.

In the case of `CC(C)C[C@@H]1NC(=O)[C@@]23C(=O)N[C@@H](Cc4ccccc4)C2[C@H](C)[C@@]2(C)O[C@H]2C3/C=C/C/C=C\CNC(=O)[C@@H](C)NC1=O` (some centres not stated), the z-score was -0.366.

With `COCCOC(=O)N1C(=O)[C@@]2(c3cc(C#CCC(C(=O)OC)C(=O)OC)ccc31)[C@H](c1ccc(O)cc1)N1[C@H](c3ccccc3)[C@H](c3ccccc3)OC(=O)[C@H]1[C@@H]2C(=O)NC[C@H](O)c1ccccc1`, the z-score is -0.61.

For `C=CCC(OC(C)=O)[C@@H]1[C@@H](N(Cc2ccc(-c3cccc(C(F)(F)F)c3)o2)C(=O)c2ccc(C)cc2)c2cc(OCCCO)ccc2N1C(=O)Cc1ccc(OC)cc1` (some centres not stated), the z-score was 1.22.

As for `CCCCC(=O)N(CCN1CCOCC1)[C@@H]1CC(C(=O)NCCO)=C[C@H](Oc2c(I)cc(CO)cc2OC)[C@H]1O`, the z-score was 1.5.

`O=C1NC(=O)C2C1C=CC(C(O)c1ccccn1)N2Nc1ccc(Cl)cc1Cl` (configuration not stated): the z-score was -0.881.

Regarding `C=CCC(OC(C)=O)[C@@H]1[C@@H](N(Cc2ccc(-c3cccc(C(F)(F)F)c3)o2)C(=O)Cc2ccc(OC)cc2)c2cc(OCCCO)ccc2N1C(=O)Cc1ccc2ccccc2c1` (some centres not stated), the z-score is 0.553.

Turning to `C=C[C@@H](C)[C@H](O)c1ccc(OCCO)cc1`, the z-score is 0.283.

For the molecule `O=C1O[C@H](c2ccccc2)[C@H](c2ccccc2)N2[C@H]1[C@@H](C(=O)N1CCCCCCC1)[C@]1(C(=O)Nc3ccc(C#CC4(O)CCCCCC4)cc31)[C@H]2c1ccccc1OCCO`, the z-score was -0.222.

For the molecule `O=C1O[C@H](c2ccccc2)[C@H](c2ccccc2)N2[C@H]1[C@@H](C(=O)N1CCCCCCC1)[C@]1(C(=O)Nc3ccc(C#CC4(O)CCCCCC4)cc31)[C@H]2c1ccc(O)cc1`, the z-score is 0.792.

Regarding `COCCOC(=O)N1C(=O)[C@@]2(c3ccccc31)[C@H](c1ccc(OCCO)cc1)N1[C@H](c3ccccc3)[C@H](c3ccccc3)OC(=O)[C@H]1[C@@H]2C(=O)N1CCCCCCC1`, the z-score is 0.246.

Turning to `CC(=O)NCCCC[C@@H]1NC(=O)[C@@H]2C[C@H](C(=O)NCCCCCCN)[C@H](c3cccc(OCCO)c3)N2C1=O`, the z-score was -0.182.

For `[N-]=[N+]=Nc1ccccc1C[C@]1(C(=O)O)N=C(c2ccc(OCCCO)cc2)O[C@H]1c1ccccc1N=[N+]=[N-]`, the z-score was -0.35.

`CCN(CC)c1ccc(N2CC=CC34O[C@@H]5/C=C\CCC(C)OC(=O)C5[C@H]3C(=O)N(C(C)CO)[C@@H]4C2=O)cc1` (some centres not stated): the z-score is -0.0588.

Regarding `O=C(O)[C@H]1C[C@H]2C(=O)N[C@@H](Cc3ccccc3)C(=O)N2[C@H]1c1cccc(OCCO)c1`, the z-score is 1.11.

Consider `CCCCCCCCCCC(O)C1C=CC2C(=O)N(C)C(=O)C2N1Nc1cc(OC)c(OC)c(OC)c1` (configuration not stated), for which the z-score was -2.12.

On to `C=CCN1C(=O)[C@]2(O[C@H](CCO)[C@@H]([Si](C)(C)c3ccc(OC)cc3)[C@@H]2C)c2cc(N3C(=O)COc4ccccc43)ccc21`, for which the z-score is -3.84.
